Source: PubChem BioAssay AID1494158 (National Center for Advancing Translational Sciences (NCATS), 2020)
Inconclusive results are not listed. Values without a mark were called inactive. Activity calls are given as the source filed them. The call rests on the fitted dose curve.

Experiment: VSV-G qHTS counterscreen for inhibitors of SARS-S pseudo-typed particle cell entry
Conditions: VSV-G pseudotyped particle entry counterscreen, luciferase; series mostly up to 57.1 µM; activity, negative = inhibition: at the top concentration

**Q.** For `CCCCCCCCCCCC[n+]1ccc2ccccc2c1`, which Potency is on record?
**A.** The Potency was 1920 nM (active).

**Q.** With `CNCCCC12CCC(c3ccccc31)c1ccccc12` as the compound, how does the “activity, negative = inhibition” value read?
**A.** The value was -5.33%.

**Q.** Which Potency does the source give for `C=C(C)[C@H]1Cc2c(ccc3c2O[C@@H]2COc4cc(OC)c(OC)cc4[C@@H]2C3=O)O1` here?
**A.** The Potency was 38.3 nM (active).
